Screens: PubChem BioAssay, several laboratories
Sampled rows, rich in hits. Any-hit rate of the full collection: about 1.5%.
NOD2-RIPK2 inh: NOD2-RIPK2 binding disruptors in cells, primary screen, fluorescence, CHO cells, BLA complementation. CCF4 ratio. inhibition, % at 4.98 µM. 360,000 tested, 0.38% active. AID 624267, 2012; in the data active means inhibition above about 21%;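 further: 0% = vehicle only and 100% = reference blocker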
Target sequence (O43353 whole entry, looked up): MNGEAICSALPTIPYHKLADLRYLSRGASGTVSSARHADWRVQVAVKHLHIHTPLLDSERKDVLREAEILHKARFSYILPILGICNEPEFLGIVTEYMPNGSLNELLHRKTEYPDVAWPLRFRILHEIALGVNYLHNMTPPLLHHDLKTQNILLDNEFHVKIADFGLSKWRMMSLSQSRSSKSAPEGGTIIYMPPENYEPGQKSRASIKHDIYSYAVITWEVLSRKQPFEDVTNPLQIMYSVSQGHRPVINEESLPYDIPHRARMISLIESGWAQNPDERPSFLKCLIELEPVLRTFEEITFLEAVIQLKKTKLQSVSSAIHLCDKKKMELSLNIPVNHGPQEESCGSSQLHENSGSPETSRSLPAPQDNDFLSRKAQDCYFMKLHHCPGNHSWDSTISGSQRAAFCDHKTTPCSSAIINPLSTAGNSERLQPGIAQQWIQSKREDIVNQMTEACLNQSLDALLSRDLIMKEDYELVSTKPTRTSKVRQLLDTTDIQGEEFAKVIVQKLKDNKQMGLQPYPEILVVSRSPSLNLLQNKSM
TLR9-MyD88 block: inhibitors of TLR9-MyD88 association in cells, primary screen, cell-based, CHO, BLA complementation, fluorescence | Toll-like receptor 9 (Homo sapiens) + Myeloid differentiation primary response protein … | CCF4 FRET ratio | inhibition, % at 4.98 µM | 340,000 tested, 0.21% active;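 active means inhibition above the mean over all tested compounds plus 3 SD, cut at about 21% in these data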;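 further: 0% = DMSO only wells and 100% = clavulanate BLA inhibitor control wells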
Myeloid diff MLP: induction of myeloid progenitor differentiation, primary screen, cell-based, flow cytometry, MLPCN library; AID 624256, 2012; 360,000 tested, 1% active; calls only at 10 µM; ER-HoxA9 myeloid progenitors, lysozyme-GFP differentiation;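 active means normalized GFP-positive differentiation at or above the plate's own cutoff, the solvent-only control mean plus 3 SD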;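 further: cells exposed to compound for four days before flow analysis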
TLR4 MyD88 comp: inhibitors of TLR4-MyD88 association in cells, primary screen, cell-based, HeLa CL3-4, BLA complementation, FRET ratio; HeLa CL3-4 TLR4/MyD88 BLA complementation; AID 861, 2007; 200,000 tested, 0.18% active; Toll-like receptor 4 (Homo sapiens) + Myeloid differentiation primary response protein …; inhibition, % at 8.4 µM; in the data active means inhibition above about 25%;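 further: 0% = vehicle and 100% = reference inhibitor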
* = called active by the depositor; i = inactive; · = no result shown; + = active, no number.

SMILES	NOD2-RIPK2 inh	TLR9-MyD88 block	Myeloid diff MLP	TLR4 MyD88 comp
Cc1ccc(S(=O)(=O)N(C)c2ccc(C(=O)NCC(c3ccccc3)N3CCCC3)cc2)cc1 (stereo not given)	-1	-11	i	·
CC(=O)Nc1ccc(NC(=O)c2cc(S(=O)(=O)N3CCCCC3)ccc2N2CCOCC2)cc1	6	5	i	·
c1cncc(-c2nc(-c3cccs3)cs2)c1	-8	-3	+	-2
Cc1cc(Br)ccc1SCC(=O)OCC(=O)NC1CC1	-12	-6	+	-1
CC(=O)C1=C(C)NC(SCC(=O)c2ccc(Cl)cc2)=C(C#N)C1c1ccco1 (stereo not given)	7	6	+	2
Cc1ccc(-n2c(SCC(=O)c3c(N)n(C)c(=O)n(C)c3=O)nc3sc4c(c3c2=O)CCCC4)c(C)c1	-1	-9	+	-17
COC(=O)[C@@]12C[C@@H](CC(=O)NCCC(C)C)C(=O)N(Cc3cccc4ccccc34)C1=CCC(C)(C)C2	4	·	i	·
Cc1ccc(N2CCN(c3ccc(C)cc3)C(CC(=O)O)C2=O)cc1 (stereo not given)	4	-8	+	-1
COc1ccc(NC(=O)CSc2nnnn2-c2ccc(F)cc2)cc1	6	4	i	·
CC(=O)COc1ccc2c(c1C)O/C(=C\c1ccco1)C2=O	-1	2	+	·
C=C1C(=O)[C@]23C[C@H]1CCC2[C@@]1(C)C(C[C@@H]3O)[C@](C)(C(=O)O)C[C@H](O)[C@@H]1O (stereo not given in full)	-12	·	i	·
COc1cc2ccc(C(C)=NNC(N)=S)cc2cc1OC	3	8	+	·
CC(=O)N1c2ccc(S(=O)(=O)NCCc3ccccc3)cc2CC1C (stereo not given)	10	-12	i	·
Cc1c(N2CCCCC2)[nH]c2ccccc12	-10	9	i	·
O=C(CSC1=NC2(CCCCC2)N=C1c1ccccc1)Nc1ccc2c(c1)OCCO2	-17	-8	+	2
CC(=O)c1sc2nc(-c3cccs3)ccc2c1N	-1	5	i	5
N#C/C(=C\c1ccc(N2CCOCC2)o1)c1nc2ccccc2[nH]1	3	9	+	1
O=C(/C=C/c1ccccc1O)c1ccco1	4	10	i	·
NC(CCc1ccccc1)c1csc(NC(=O)Nc2cccc(C(F)(F)F)c2)n1 (stereo not given)	9	·	i	·
S=C(NCc1ccccc1)NC1CCCc2ccccc21 (stereo not given)	-9	·	i	14
CCN(CC)c1ccc2c(Cl)cc(=O)oc2c1	·	·	·	8
COc1cc(/C=C/CNC[C@H]2O[C@@H](n3cnc4c(N)ncnc43)[C@H](O)[C@@H]2O)ccc1O	-2	·	i	·
CCN(C(=O)COC(=O)c1c2c(nc3ccccc13)/C(=C/c1ccccc1)CC(C)C2)C1CCS(=O)(=O)C1 (stereo not given)	-3	0	+	8
CC1CN(C(C)C(=O)NNC(=O)c2ccc(F)cc2)CC(C)O1 (stereo not given)	-1	5	+	·
CCn1c(-c2ccc[nH]c2=O)nc2ccccc21	-3	3	+	·
SMILES	NOD2-RIPK2 inh	TLR9-MyD88 block	Myeloid diff MLP	TLR4 MyD88 comp
COc1ccc(C(=O)NC2=NCCS2)cc1S(=O)(=O)N1CCOCC1	-2	-2	i	·
Cc1cc(SCC(=O)OCC(=O)c2c(N)n(C)c(=O)n(C)c2=O)c(C)cc1Br	-7	5	i	-16
COc1ccccc1CNC(=O)C[C@H]1CC[C@@H]2[C@H](COC[C@H](O)CN2Cc2ccc3c(c2)OCO3)O1	12	·	i	·
Cc1cccc(NC(=O)c2ccc([N+](=O)[O-])o2)c1C	6	8	+	4
O=C(NC1CCN(Cc2ccccc2)CC1)c1ccc(Cn2c(=S)[nH]c3ccc(N4CCOCC4)cc3c2=O)cc1	2	3	+	3
COc1ccc(Cc2ccccc2C(=O)O)cc1	5	-9	i	·
CCN(C)C1CN(Cc2cn(CCCC(=O)OC)nn2)S(=O)(=O)C1 (stereo not given)	-10	·	i	·
NC(c1csc(Nc2ccc(C(=O)c3ccccc3)cc2)n1)C1CCCCC1 (stereo not given)	-5	·	i	·
O=C(NC1CCCC1)C(c1ccncc1)N(Cc1ccccc1)C(=O)Cc1cccs1 (stereo not given)	-14	7	i	-8
O=C(O)c1ccc(N2C(=O)/C(=C/c3ccc(-c4ccc([N+](=O)[O-])cc4)o3)C=C2c2ccccc2)cc1	-1	-1	+	9
COc1ccc(/C=N/NC(=O)c2cccc(NC(=O)c3ccc(Cl)cc3)c2)c(OC)c1	2	0	+	-12
O=C(O)c1ccc(-c2cccc(-c3nn4c(=O)cc(N5CCNCC5)nc4s3)c2)cc1	1	·	i	·
Cc1cc(C)c(NC(=O)C2CCCN2CCO)c(C)c1 (stereo not given)	-5	-10	+	16
Cc1cccc(/C=C2\Oc3cc(OS(C)(=O)=O)ccc3C2=O)c1	-6	-8	i	5
CCCCN(C=O)c1c(CC)nc2c(OCc3ccc(Cl)cc3Cl)cccn12	7	·	i	·
COC(=O)c1ccc(CSc2ccccc2NC(=S)Nc2cccc(SC)c2)o1	-7	0	i	·
CCOc1ccc(S(=O)(=O)N2CCC(C(=O)Nc3ccc(C)c(S(=O)(=O)N4CCOCC4)c3)CC2)cc1	3	6	+	·
CC(=O)c1ccc2c3c(cccc13)C(=O)N(c1c(C)nn(C)c1C)C2=O	0	6	i	13
COc1cc(C2C(C#N)=C(N)N(c3ccc(F)cc3)C3=C2S(=O)(=O)CC3)ccc1O (stereo not given)	2	-1	+	12
Cc1ccccc1C(=O)N/N=C/c1ccc([N+](=O)[O-])s1	-2	-11	i	-6
COc1ccccc1-c1cn(CC[C@H]2CC[C@@H](NS(=O)(=O)c3ccccc3C)[C@@H](CO)O2)nn1	-10	·	i	·
CC(C)CC(C(=O)N1CCc2ccccc2C1)N1C(=O)c2ccccc2C1=O (stereo not given)	-2	1	i	6
COc1ccc(CC(=O)NC(=S)Nc2cccc(C)c2)cc1	-9	8	+	·
COc1cc(/C=C2/CC/C(=C/c3ccc(O)c(OC)c3)C2=O)ccc1O	-10	2	+	·
O=c1[nH]cccc1-c1nc2ccccc2n1Cc1ccccc1F	4	0	i	·
Cc1ccc(C(=O)/C=C/c2ccc(Br)cc2)o1	6	-11	+	12
O=C(CSc1nnnn1-c1ccccc1)NCc1cccs1	-10	7	+	6
Cn1nc2c3cc(F)ccc3n(Cc3ccc(F)cc3)cc-2c1=O	-6	9	i	·
CCCNC(=O)c1ccc(N2CCC3(CC2)CC(c2ccccc2)=NO3)c(NC(=O)c2ccccc2)c1	2	-7	+	·
c1ccc(-c2cn(-c3ccccc3)c3[n+]2CCS3)cc1	0	-3	+	8
